Assay results taken from PubChem BioAssay AID1347426 (Functional Genomics Laboratory (NCATS/FGL), 2020).
Hit rate of the full screen: of about 31,000 sequences, about 1,400 (4.5%) were called active.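 Rule for the calls: active = median seed-adjusted z-score above 1 or below -1; inactive = the rest.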 This excerpt belongs to a sample that is enriched for actives.

Assay: Novel Modifiers of Survival Motor Neuron (SMN) Protein: Gene Identification via Genome-wide siRNA Screen;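 note: luminescence tracks full-length SMN protein made from the SMN2 reporter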
Conditions: HEK293T SMN2-luciferase reporter, siRNA knockdown, 72 h; actives lie on both sides
Method in brief: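 Luciferase signal, proportional to full-length SMN made from an SMN2 cDNA reporter in stable HEK293T cells, was read 72 h after siRNA reverse transfection. Values were expressed as MAD scores after non-targeting-control normalization and log10 conversion; seed analysis flagged off-targets.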

| Sequence | median seed-adjusted z-score |
| --- | --- |
| GGACUCUACUGCUAAAGUATT against TBC1D8B | -0.985 (inactive) |
| CAGCUGUUGUUGAGCGAAUTT against CASP2 | 0.421 (inactive) |
| AGCACAUCUCGGUCCUCCATT against MAPK8IP2 | 0.284 (inactive) |
| CGACAAGUCUGACAGGGAUTT against PQBP1 | -1.12 (active) |
| GCCUCAUGUAAAACCCUAUTT against MYLK | 0.0226 (inactive) |
| GGAUCUAUCUUAACGACCATT against GAN | -1.07 (active) |
| GGAAGGUGAUUGAUCCUAATT against HNRNPD | 0.504 (inactive) |
| CCACGAAGAAUGGAUUGAATT against TRIO | 0.42 (inactive) |
| AAGACGAACUUGAGCUGGATT against MAPK8IP1 | 0.576 (inactive) |
| GGAGCUCUGUUGUGGAGAATT against FCGRT | -0.00396 (inactive) |
| CAAUGAUCCCGGGCAUUUATT against RPP21 | -1.09 (active) |
| CAUUCGCUCUGGUACUUAUTT against CRYZ | -0.809 (inactive) |
| CAGUCCCAAUUUCCACUUUTT against PCDHB2 | 0 (inactive) |
| CAUCCAUUUGUCUUGCAAATT against GTF2F2 | -1.14 (active) |
| GUACGUCCAUUAUGGAGAATT against GPR82 | -0.83 (inactive) |
| ACUAACAUCCCAGACUUUATT against VWA1 | 0.289 (inactive) |
| GCAAUGCGUUCUUUCUAAATT against SIGLEC11 | -0.395 (inactive) |
| GAUGAGUAUGCAAAAUUUATT against ATR | -0.217 (inactive) |
| GAAUGUUCAAGAUCGAUUUTT against RANBP2 | 1.53 (active) |
| GAUAUUGCACAAAUCUAUATT against UBE2D1 | 0.508 (inactive) |
| GGACGACACGUUCUACCUGTT against ENDOG | -0.336 (inactive) |
| UGAAGAUGAUUGUCCUUAUTT against VAMP8 | -0.184 (inactive) |

| Sequence | median seed-adjusted z-score |
| --- | --- |
| GGAAAUUCAGGUACGGAUATT against ADAMTS4 | -0.0153 (inactive) |
| GCCUUAUGUAUGCACAGAATT against HKR1 | -0.358 (inactive) |
| GGACUAUUACAAAUCAAGATT against FLT3 | 0.418 (inactive) |
| CCAAGGAGGUGCACUAUAATT against FHL1 | 0.574 (inactive) |
| GCAAGUCGUCUAUUCAGAATT against RRAGD | 0.313 (inactive) |
| GAGUCAGGACAAGAAGAUUTT against PHPT1 | 1.27 (active) |
| GCGUGUAAAUUCUACUGCATT against RB1 | 0.49 (inactive) |
| CAAAGUAUCGGGUCAUCUATT against DMRTA1 | -0.162 (inactive) |
| UGAUAAGGAUAACAAGAGATT against CAMP | -0.622 (inactive) |
| CGUACAUCCAGUGACCCUATT against MTMR4 | -0.735 (inactive) |
| CCGCAGAUCCUGUAGACUATT against PARD3B | 0.306 (inactive) |
| GCGAUGAAAUUGUCGUGUATT against MAP3K9 | -0.498 (inactive) |
| GAGAAGAAGUUCUUAAGGATT against ALKBH8 | -0.487 (inactive) |
| GGGAGAUCUUCGACUCAUATT against ADRBK1 | 0 (inactive) |
| AUACAGAUGAUAAACCAUUTT against ZBTB34 | 0.0298 (inactive) |
| GGAAAUUAGAUACCGAGGATT against SLC25A30 | 0 (inactive) |
| GAGUGGACUGGGCAAAUCATT against 3-Sep | 0.0683 (inactive) |
| CAUUUCGACUGGAUCAUAUTT against CLK1 | -0.436 (inactive) |
| CUUGCAAUGUCGAAGCUUATT against CDH8 | 0.169 (inactive) |
| CUACCGGAUUGAGAUGGAATT against MEGF6 | 0 (inactive) |
| GCAACUCAAAGGUGAUAAATT against CCNK | -0.717 (inactive) |
| CAGACUAAACUAUAGCGAUTT against SENP6 | -1.03 (active) |

| Sequence | median seed-adjusted z-score |
| --- | --- |
| CCACGUCACCAGUACUAUATT against UBA1 | 1.34 (active) |
| CAAAAUGCAUUAGCUGAAATT against VIP | 1.52 (active) |
| CUCUCUCUGCAACACCUUUTT against SLC39A3 | 0.0298 (inactive) |
| GUGACUCCGUGUAUACUUATT against GCA | -0.162 (inactive) |
| GGAUUGAGGUGGAGAUGGATT against MCM5 | 0.126 (inactive) |
| CUAGGAGUCAAAGAAAAUATT against RNPS1 | 0 (inactive) |
| CGUCAUCCCUCAACAAGAATT against ATP2B2 | 1.37 (active) |
| GAUGUAAACCCUGAACUAATT against CSRP2 | -0.829 (inactive) |
| UGAACGCAGUCAUCCGGAATT against MAPK15 | 0.0724 (inactive) |
| GCUGAGCUCAGUAACCACATT against LCAT | 0.526 (inactive) |
| CUCCUGCAGUUGAAGGUGATT against FKBP8 | -0.304 (inactive) |
| CAGCCUUACUCAAUUUGUATT against EFS | -0.299 (inactive) |
| GACUGGGUCUGGUAAAACATT against DHX15 | 1.36 (active) |
| GGGAGAAGGUGAGCAGUAUTT against ZYX | 0.273 (inactive) |
| CAGAGGUACUCCACGCAGATT against BHLHA15 | -0.199 (inactive) |
| GCUUAUCGGUUGAUCAUCATT against SLC6A4 | 1.43 (active) |
| AGGCUGCGUUUGGACCAGATT against PAPLN | -0.186 (inactive) |
| GCCCAACAAGUGCAUGUUUTT against GLIS1 | 0.838 (inactive) |
| CGCACGGACUGUACCAUUUTT against ETV2 | 0 (inactive) |
| GUCUUGACCUUGAACGCAATT against VIM | 0.431 (inactive) |
| GAAGUUCAUACUAAGCGUATT against TPR | -1.03 (active) |
| GGCAAAAACUGUGAAUUAUTT against F10 | -0.0033 (inactive) |

| Sequence | median seed-adjusted z-score |
| --- | --- |
| GGGCUACCAUCUCCUUUCATT against SLC23A3 | -0.254 (inactive) |
| CAGUGUAAUUAGGCAACUATT against MYO3A | 0.0776 (inactive) |
| GCAUCGGCAUCUUCACGCUTT against FZD5 | -0.129 (inactive) |
| GCUGAUGACUGUCGUUAUATT against TBX3 | 0 (inactive) |
| GGUCCGUGACGAGAAGUUATT against RAB4A | 0.0022 (inactive) |
| CUCCUUCCCGGAUGAUUUATT against KLF17 | -0.131 (inactive) |
| GGAAACUCGUCGUUCAAUATT against IL13RA1 | 0.269 (inactive) |
| CUCUCGUACUUUGAACCUATT against PANK3 | -0.185 (inactive) |
| CGCAUACUCUCGCCCUGUATT against ZNHIT2 | -0.339 (inactive) |
| GGAUAUUAAGGACAGGAAATT against RAN | -3.09 (active) |
| GAUCAAGACUCUGCGCCUATT against HAND1 | 0.161 (inactive) |
| CGGUGAACGGGUUGGAGAATT against PAX9 | -1.16 (active) |
| AUAUCAGGCUGGUUUACAATT against PLA2G15 | 0 (inactive) |
| UGAACCUUGUGAUAGAUGATT against SNRPG | -3.09 (active) |
| CCAGCCCACUCAUCUCAUUTT against SNX30 | -0.157 (inactive) |
| ACCGCACGAUGUUCAACUUTT against DNAJC30 | 0.329 (inactive) |
| GCUCAUUCCUUUUCGAGCATT against PEG3 | 0.5 (inactive) |
| CCACGCUCAUCAUCUCCAATT against SLC4A2 | -0.539 (inactive) |
| GUGAUACUGUCAAAGGUCATT against ATF2 | 0.424 (inactive) |
| GCAACAGCAUUGUCCGUGUTT against LRRN2 | 0.324 (inactive) |
| GCAGUUAGAUGUCAGGACATT against PPIA | 0.0169 (inactive) |
| GGCUUUUACCCGCAUGUCATT against ZNF460 | -0.302 (inactive) |

| Sequence | median seed-adjusted z-score |
| --- | --- |
| CUAUGACCCUUACCCGUAUTT against FMOD | -1.32 (active) |
| GAUCUGCAUCAAUACUGAATT against FBLN5 | -0.0832 (inactive) |
| GGAUAGCACAUGAUACAGATT against GAN | -1.07 (active) |
| GGACAAGACGCAAGAAGAATT against TEF | 0 (inactive) |
| GGAUCUCACAGGUUCCGUUTT against LARS2 | 0.25 (inactive) |
| GCUUCUCUUUGAAUACCCATT against KCNA2 | -1.03 (active) |
| CAAAAGUGUAUAUAAACUUTT against NDUFS6 | -0.0128 (inactive) |
| GCAUAGAAGGCUUCACGAATT against PLCH1 | -0.00634 (inactive) |
| GCAUCGCAGUGCUAAACAUTT against DGKA | -1.36 (active) |
| GUAUCAGCAUUGAUAGAUATT against GPR21 | 0.246 (inactive) |
| CCACGUGUUUCAAAGCAGATT against GPR172B | 0.184 (inactive) |
| GGCAGUUAAUGGAACAAUUTT against MTMR7 | -0.207 (inactive) |
| GCAGGGCAUUUAUGGGACATT against KRT79 | 0.338 (inactive) |
| GUGUGAUGAUAUUCGAAAATT against SGPP1 | 0.0859 (inactive) |
| AGAUAGAAGGGACACCAUUTT against NDUFB3 | -0.00982 (inactive) |
| CCUUAAGAGGGAUGAUAAATT against SAFB | -0.954 (inactive) |
| CCAAUACACUAGCAGUUAATT against TCP1 | -1.02 (active) |
| GAAGUAGACUUGAUACGAATT against AQR | -1.56 (active) |
| CGGGCAUUGCCACCAAAGATT against DUX5 | -0.295 (inactive) |
| CCCUGGCAGCUAGUAGGUUTT against BATF3 | 0.698 (inactive) |
